# Test results published in PubChem BioAssay (NCATS).
# “And” between values parts separate entries of the source, which are not always exact repeats. Equal values may be shown once. Records with an inconclusive call do not appear. A call without a number means that no potency is given here. Some structures have more than one record in an assay (separate samples or runs), and their calls can disagree. The source made the active and inactive calls. Calls follow the shape of the dose curve; as a rule, active = well fitted curve in the direction sought with a large enough effect; inconclusive = small, poorly fitted or top-dose-only effect, or another doubt; inactive = no such curve, though single readings can be large; an effect the other way counts as inactive or inconclusive.
# How the values were obtained:
# [1] = biological target: Cytochrome P450 3A7 (Homo sapiens) (UniProt P24462); test: Cytochrome P450 family 3 subfamily A member 7 (CYP3A7) small molecule antagonists: luciferase biochemical qHTS assay (AID 1963596); also: nearly all actives have a fitted effect of over 40% in size
# Sequence of Cytochrome P450 3A7 (Homo sapiens) (P24462 whole entry, looked up): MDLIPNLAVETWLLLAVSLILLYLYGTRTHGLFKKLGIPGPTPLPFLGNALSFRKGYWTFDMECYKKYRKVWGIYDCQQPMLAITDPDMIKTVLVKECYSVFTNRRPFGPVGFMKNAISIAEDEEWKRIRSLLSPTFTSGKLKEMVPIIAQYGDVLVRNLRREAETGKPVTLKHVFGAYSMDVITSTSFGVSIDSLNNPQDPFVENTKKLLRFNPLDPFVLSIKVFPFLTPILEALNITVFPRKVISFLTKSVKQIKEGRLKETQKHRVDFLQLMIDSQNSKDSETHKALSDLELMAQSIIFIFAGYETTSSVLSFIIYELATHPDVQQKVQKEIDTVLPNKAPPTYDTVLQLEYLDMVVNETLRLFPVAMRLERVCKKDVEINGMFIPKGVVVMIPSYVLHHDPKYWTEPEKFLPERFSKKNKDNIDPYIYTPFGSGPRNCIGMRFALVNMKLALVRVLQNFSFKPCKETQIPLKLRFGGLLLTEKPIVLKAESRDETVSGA
# In short: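 P450-Glo luminescent assay: CYP3A7 enzyme converts a proluciferin substrate to luciferin, detected by luciferase reagent; light proportional to activity. Compounds in DMSO preincubated 10 min with enzyme-substrate mix at room temperature, then NADPH regeneration added for 1 h.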
# [2] = Viability qHTS for spleen associated tyrosine kinase inhibitor (SYKi) naive MV4-11 cells (AID 1963823); also: nearly all actives have a fitted effect of over 40% in size; also: potency is read from the fitted curve at half-maximal effect
# In short: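 Cells: MV4-11, SYK inhibitor naive, 500 per well. Treatment: library compounds, 72 hr, 37 C, 5% CO2. Read-out: CellTiter-Glo luminescence after 10 min RT.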
# [3] = Viability qHTS for spleen associated tyrosine kinase inhibitor (SYKi) drug resistant MV4-11 cells (AID 1963824); also: nearly all actives have a fitted effect of over 35% in size; also: potency is read from the fitted curve at half-maximal effect
# In short: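 SYK inhibitor-resistant MV4-11 AML cells, 500 per well, added to predispensed compounds and incubated 72 hr at 37 C, 5% CO2. Viability measured by CellTiter-Glo luminescence after 10 min at room temperature.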
# [4] = Quantitative highthroughput screen to assess conditional lethalithy of NOMO1 cells grown in RPMI1640 with untreated serum (RPMI+s) (AID 1963876); also: nearly all actives have a fitted effect of over 35% in size; also: potency is read from the fitted curve at half-maximal effect
# In short: (§1)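 Each medium arm—HPLM with 10% dialyzed FBS, or RPMI1640 with 5 mM glucose and 10% untreated or dialyzed FBS—was screened against an 11-point, 3-fold compound titration for 48 h at 37 °C, with CellTiter-Glo luminescence as endpoint.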
# [5] = Quantitative highthroughput screen to assess conditional lethalithy of NOMO1 cells grown in RPMI1640 with dialyzed fetal bovine serum (RPMI+ds) (AID 1963877); also: nearly all actives have a fitted effect of over 30% in size; also: potency is read from the fitted curve at half-maximal effect; as to Viability: series mostly up to about 46 µM
# In short: as §1
# [6] = Quantitative highthroughput screen to assess conditional lethalithy of NOMO1 cells grown in Human Plasma-Like Medium with dialyzed fetal bovine serum (HPLM+ds) (AID 1963878); also: nearly all actives have a fitted effect of over 35% in size; also: potency is read from the fitted curve at half-maximal effect
# In short: as §1
# [7] = Quantitative highthroughput screen to assess conditional lethalithy of P12 Ichikawa cells grown in Human Plasma-Like Medium with dialyzed fetal bovine serum (HPLM+ds) (AID 1963879); conditions: Potency: viability; also: nearly all actives have a fitted effect of over 35% in size; also: potency is read from the fitted curve at half-maximal effect; as to Viability: series mostly up to about 46 µM
# In short: as §1
# [8] = Quantitative highthroughput screen to assess conditional lethalithy of P12 Ichikawa cells grown in RPMI1640 with dialyzed fetal bovine serum (RPMI+ds) (AID 1963880); conditions: Potency: P12-Ichikawa viability; also: nearly all actives have a fitted effect of over 35% in size; also: potency is read from the fitted curve at half-maximal effect
# In short: as §1
# [9] = Cellular viability qHTS for adrenocortical cancer (ACC) cell line SW-13 (AID 1963989); conditions: SW-13 ACC cells viability, CellTiter-Glo, 48 h; activity (max response): stronger effect = lower value;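 also: cells grown in serum-free medium with ITS supplement; nearly all actives have a fitted effect of over 65% in size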
# In short: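 Compound titrations (up to 46 uM final, in DMSO) were applied to SW-13 cells for 48 h at 37C/5% CO2. Reading used CellTiter-Glo after 20 min at room temperature; fitted curves yielded IC50 and efficacy.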
# [10] = Cellular viability qHTS for adrenocortical cancer (ACC) cell line NCI-H295R (AID 1963990); also: nearly all actives have a fitted effect of over 60% in size
# In short: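 Readout: CellTiter-Glo luminescence, 20 min RT. Exposure: 48 h, 37C/5% CO2. Cells: NCI-H295R, ITS-DMEM serum-free. Range: up to 46 uM. Analysis: 4PL fit, IC50 plus efficacy.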
# [11] = Quantitative highthroughput screen to assess conditional lethalithy of P12 Ichikawa cells grown in RPMI1640 with untreated serum (RPMI+s) (AID 1963881); conditions: Potency: viability; also: nearly all actives have a fitted effect of over 35% in size; also: potency is read from the fitted curve at half-maximal effect; as to Viability: series mostly up to about 46 µM
# In short: as §1
# [12] = Quantitative highthroughput screen to assess conditional lethalithy of SEM cells grown in Human Plasma-Like Medium with dialyzed fetal bovine serum (HPLM+ds) (AID 1963882)
# In short: as §1
# [13] = Quantitative highthroughput screen to assess conditional lethalithy of SEM cells grown in RPMI1640 with unreated serum (RPMI+s) (AID 1963883); also: nearly all actives have a fitted effect of over 35% in size
# In short: as §1
# [14] = Quantitative highthroughput screen to assess conditional lethalithy of SEM cells grown in RPMI1640 with dialyzed fetal bovine serum (RPMI+ds) (AID 1963884); also: nearly all actives have a fitted effect of over 35% in size; also: potency is read from the fitted curve at half-maximal effect; as to Viability: series mostly up to about 46 µM
# In short: as §1
Structure (SMILES),Potency [1],Potency [2],Potency [3],Potency [4],Potency [5],Potency [6],Potency [7],Potency [8],activity (max response) [9],Potency [10],Potency [11],Potency [12],Potency [13],Potency [14]
NS(=O)(=O)c1cc(Cl)c(Cl)c(S(N)(=O)=O)c1,inactive,inactive,inactive,inactive,inactive,inactive,inactive,inactive,-6.34% (inactive),inactive,–,–,–,–
Cc1cn([C@H]2C=C[C@@H](CO)O2)c(=O)[nH]c1=O,inactive,inactive,inactive,inactive,inactive,inactive,inactive,inactive,4.28% (inactive),inactive,inactive,inactive,inactive,–
CCN1C[C@H](C)n2c(c(O)c3c(=O)n(Cc4ccc(F)c(Cl)c4)nc(C(=O)NC)c32)C1=O,inactive,inactive,inactive,23.5 µM (active),16.6 µM (active),16.6 µM (active),inactive,inactive,–,–,–,–,–,inactive
O=C(OC1C[C@H]2CC[C@@H](C1)[N+]21CCCC1)C(O)(c1ccccc1)c1ccccc1 (stereo partly specified),inactive,inactive,inactive,inactive,inactive,inactive,inactive,inactive,-1.15% (inactive),inactive,inactive,inactive,inactive,inactive
O=C(c1ccc(C(=O)N2CCC(N3CCCC3)CC2)c(Nc2ccccc2)c1)N1CCC(N2CCCC2)CC1,inactive,inactive,inactive,inactive,inactive,inactive,inactive,inactive,11.8% (inactive),inactive,inactive,inactive,inactive,inactive
NC(=O)OCC(COC(N)=O)c1ccccc1,inactive,inactive,inactive,inactive,inactive,inactive,inactive,inactive,2.38% (inactive) and -8.33% (inactive),inactive,inactive,inactive,inactive,–
COc1c(N2CCNC(C)C2)c(F)cc2c(=O)c(C(=O)O)cn(C3CC3)c12 (stereo unspecified),inactive,18.6 µM (active),14.8 µM (active),inactive,inactive,inactive,inactive,–,-4.21% (inactive) and 1.72% (inactive),inactive,inactive,–,–,0.662 µM (active)
CCN[C@H]1C[C@H](C)S(=O)(=O)c2sc(S(N)(=O)=O)cc21,inactive,inactive,inactive,inactive,inactive,inactive,inactive,inactive,3.89% (inactive) and 5.72% (inactive),inactive,inactive,inactive,–,–
CNS(=O)(=O)CCc1ccc2[nH]cc(C3CCN(C)CC3)c2c1,inactive,inactive,inactive,inactive,inactive,inactive,inactive,–,-14.7% (inactive),inactive,inactive,inactive,inactive,inactive
O=C(O)CSCC(=O)NC1CCSC1=O (stereo unspecified),inactive,inactive,inactive,inactive,inactive,inactive,inactive,inactive,1.69% (inactive) and -8.03% (inactive),inactive,inactive,inactive,inactive,inactive
O=C(O)c1cn(-c2ccc(F)cc2)c2cc(N3CCNCC3)c(F)cc2c1=O,inactive,inactive,inactive,inactive,inactive,inactive,inactive,inactive,-4.38% (inactive) and 8.16% (inactive),inactive,inactive,inactive,inactive,inactive
COc1ccc(-c2ccc3cc(C(=O)O)ccc3c2)cc1C12CC3CC(CC(C3)C1)C2,inactive,0.211 µM (active),1.32 µM (active),inactive,inactive,inactive,inactive,inactive,-2.5% (inactive) and -9.37% (inactive),inactive,inactive,–,inactive,inactive
C[C@H]1c2cccc(O)c2C(O)=C2C(=O)[C@]3(O)C(O)=C(C(N)=O)C(=O)[C@@H](N(C)C)[C@@H]3[C@@H](O)[C@@H]21,inactive,inactive and 16.6 µM (active),14.8 µM (active),inactive,inactive,inactive,inactive,16.6 µM (active),-2.36% (inactive) and -5.39% (inactive),–,18.7 µM (active),inactive,inactive,–
Cc1nnc(C(=O)NC(C)(C)c2nc(C(=O)NCc3ccc(F)cc3)c(O)c(=O)n2C)o1,inactive,inactive,inactive,inactive,inactive,inactive,inactive,inactive,–,inactive,inactive,inactive,inactive,inactive
CN[C@@H](C)C(=O)N[C@H]1CN(C(=O)CC(C)C)CC[C@H]2CC[C@@H](C(=O)NC(c3ccccc3)c3ccccc3)N2C1=O,inactive,inactive,5.8 µM (active) and 2.35 µM (active),1.32 µM (active),2.64 µM (active),1.05 µM (active),8.33 µM (active),11.8 µM (active),-12.1% (inactive),inactive,8.33 µM (active),–,–,–
